Hit rate of the full screen: of about 69,000 compounds, about 8,600 (12%) showed an effect of 50% or more. What follows is part of a selection rich in strong results, with near analogues and random picks from the rest.

This test has as its system Plasmodium berghei. Kind of test: Screen against P. berghei liver stage (PbLuc), transformed with Luciferase, at 10uM. Type of test: functional, HepG2. To be noted: tested at 10 uM.
On to `CNc1nc(C2CCCCN2C(=O)COC)nc2c1CN(C)CC2` (stereo not drawn), for which the INHIBITION is reported as 38.2%.
The figure for `Cc1ccc(C(=O)N2CC[C@@]3(O)CCCC[C@H]3C2)cc1` is 56.3%.
The figure for `Cc1noc(C(C)N2CCN(Cc3ccco3)CC2)n1` (stereo not drawn) is 34.7%; for `CC(=O)Cc1c(C)nn(-c2cncc(N)c2)c1C` it is 11.5%; for `NC(=O)CSc1ccccc1NC(=O)CC1C=CCC1` (stereo not drawn) it is -54.9%.
The figure for `CC(NC(=O)Cn1cccn1)c1ccc2c(c1)OCCO2` (stereo not drawn) is 41.5%; for `CN(Cc1cc(C[C@@H]2C[C@H](N)C2(C)C)no1)c1ccccc1` it is 54.3%.
As to `CN(Cc1n[nH]c2c1CCCC2)c1nc2c(c(=O)[nH]1)CCNCC2`, the INHIBITION amounted to 10.4%.
The figure for `Cc1cc(C)c(C(=O)Nc2cccc(CN3CCC(CO)CC3)c2)o1` is -30%; for `COCC1CC2(CCN(c3cc(OC)ncn3)CC2)CN1C(C)C` (stereo not drawn) it is 58.4%; for `COCC1CCN(C(C(=O)O)c2c(F)cccc2OC(C)C)CC1` (stereo not drawn) it is 35.1%.
Consider `Cc1nc(C)c(CC(=O)Nc2nnc(C(C)C)s2)c(=O)[nH]1`, for which the INHIBITION was 25.75%.
As for `Cc1cc(C)cc(OCCN(C)C(=O)NC(C)c2nncn2C)c1` (stereo not drawn), the INHIBITION was 21.5%.
On to `Cc1cc(Br)ccc1CNC(=O)C1(O)CCSCC1`, for which the INHIBITION was 19.1%.
The figure for `Cc1ccc(-c2nc(CC(=O)NCC3CCCN(C(C)C)C3)cs2)o1` (stereo not drawn) is 38.7%.
The figure for `Cc1cnc(C(=O)N2C[C@@H](NS(C)(=O)=O)[C@@H]3OCCC[C@@H]32)cn1` is 35.7%; for `CC(C)CN1C(=O)C2(CCN(CC3CCOCC3)C2)c2ccccc21` (stereo not drawn) it is 71.9%.
Take `CC(=O)N1CCCC1c1nnn2cc(-c3ccncc3)ccc12` (stereo not drawn): the INHIBITION is given as 61.9%.
For `CC(C)c1noc(CCCC(=O)N2CCC(Cc3cccnc3)CC2)n1`, the INHIBITION is 27.1%.
As for `CCOc1ccc(C2SCC(=O)Nc3c2c(=O)[nH]n3C(C)C)cc1` (stereo not drawn), the INHIBITION is reported as 44.9%.
Turning to `CN(C)C1CCN(C(=O)c2n[nH]c3c2CCN(CC2CCC2)C3)CC1`, the INHIBITION came out at -39%.
The figure for `COCC(=O)N1CC[C@@H](N2CCOCC2)[C@@H]1Cc1cccnc1` is 27.6%; for `CC(C)Oc1ccccc1OCCN1C(=O)CCNC1=O` it is 50.5%.
Regarding `O=C(Nc1ccc2c(c1)OCO2)N1CCN(CCc2ccccc2)CC1`, the INHIBITION is given as 60.9%.
With `O=C1NC2(CCN(CCO)CC2)CC1c1ccccc1` (stereo not drawn), the INHIBITION is on record as 21.6%.
The figure for `CCC(C(=O)NC1(COC)CCCC1)n1cccn1` (stereo not drawn) is 8.08%.
In the case of `CN(CCC#N)C(=O)CN1CCCC1c1cccs1` (stereo not drawn), the INHIBITION is reported as -85%.
As to `Cc1ccc(C(=O)NC(CN2CCCC2=O)c2ccccc2)cn1` (stereo not drawn), the INHIBITION is reported as 15.3%.
The figure for `CN(C)c1ncccc1CNS(=O)(=O)c1ccc(F)c(F)c1` is 11.2%; for `CNC(=O)c1sc2ncccc2c1C1CCN(C(=O)CCOC)C1` (stereo not drawn) it is -7.525%.
The figure for `COCC(=O)N1CCC(c2cc3ncccc3c(O)n2)CC1` is -27.4%; for `CC(O)CNc1c(NCc2ccco2)c(=O)c1=O` (stereo not drawn) it is 18.2%.
As for `O=C(Cc1cccs1)N1C[C@@H]2COC[C@]2(COCc2cccnc2)C1`, the INHIBITION turned out to be 43.9%.
Regarding `COc1cccc(C(=O)C2CCCN(c3nccc(N)n3)C2)c1` (stereo not drawn), the INHIBITION amounted to 43%.
The figure for `Cc1cc(N2CCC(N(C)C(=O)c3ccc(C#N)cc3)CC2)nc(C)n1` is 81.1%; for `COc1ccnc(N2CCN(C(=O)Cc3ccsc3)CC2)n1` it is -47.6%; for `COCCc1noc(CN2CCCC2Cn2cccn2)n1` (stereo not drawn) it is 38.8%.
In the case of `COc1ccnc(NC(=O)c2cscc2C)c1`, the INHIBITION is on record as -28.3%.
The figure for `CC(=O)c1c(C)nn(CC(=O)N2Cc3cnc(CC(C)C)nc3C2)c1C` is 27.9%; for `Cc1noc(C)c1CN1CCC2(CC1)CC(Oc1cccnc1)CO2` (stereo not drawn) it is 21.6%.
Take `CN1CCCC1CNC(=O)CCCOc1ccc(Cl)cc1` (stereo not drawn): the INHIBITION is 24.665%.
Turning to `Cn1nnnc1SC1CCCN(c2ccccc2Cl)C1=O` (stereo not drawn), the INHIBITION is listed as -40%.
`O=C(CC1CCCC1)N1C[C@@H]2CN(Cc3ccoc3)CCO[C@@H]2C1`: the INHIBITION is listed as 34.6%.
`CO[C@@H]1CCC[C@@H](N(C)C(=O)c2cc(F)ccc2F)[C@H]1O`: the INHIBITION is -10.4%.
On to `CCN(CC)C(=O)c1nnsc1-c1ccc(C)cc1`, for which the INHIBITION is listed as 54.8%.
For `O=C1[C@@H]2CC[C@@H](CN(c3ncnc4ccsc34)C2)N1CC1CC1`, the INHIBITION is 78.9%.
The figure for `Cc1nc(CNC(C)c2ccc(OCC(=O)NC3CC3)cc2)cs1` (stereo not drawn) is 33.7%; for `COC(=O)N1CC[C@@]2(O)CCCC[C@H]2[C@@H]1c1ccc2c(c1)OCO2` it is 42.3%; for `O=C([C@@H](O)Cc1ccccc1)N1CCCn2cncc2C1` it is 18.6%.
The figure for `O=C(CCn1nc(-c2cccs2)oc1=O)Nc1cccc(F)c1` is 31.9%; for `CNC(=O)Cc1ccc(NC(=O)NCc2nc(C)sc2C)cc1` it is 52.2%.
The figure for `O=C(NCCc1coc(-c2ccccc2)n1)NC1CC1` is 44.1%; for `O=C1c2ncccc2C(CCO)N1Cc1ccccc1` (stereo not drawn) it is 2.55%.
